# Many of the other results were omitted from the sample, so the strongest signals are more common in it than they were.
# Tests used:
# Experiment in all cases: glycan array binding signal (z-score within array); higher = stronger binding
# Conditions in all cases: glycan notation: IUPAC condensed, linker removed
# [1] = target: GlcNAc(b1-4)Gal(b1-4)GlcNAc
# Procedure, shortened: (§1)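 The binding signal is a Z-score computed within each array. Data were drawn from 3228 arrays in the Consortium for Functional Glycomics database, restricted to those with a known protein sequence. Scores were averaged over arrays of the same protein sequence at different concentrations or buffers, and over linkers, and negative values can be taken as non-binding.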
# [2] = target: GlcNAc(b1-4)GlcNAc(b1-4)GlcNAc(b1-4)GlcNAc(b1-4)GlcNAc
# Procedure, shortened: as §1
# [3] = target: Man(a1-2)Man(a1-6)[Man(a1-3)]Man(a1-6)[Man(a1-2)Man(a1-2)Man(a1-3)]Man
# Procedure, shortened: as §1
# [4] = target: Man(a1-3)[Man(a1-6)]Man(a1-6)[Man(a1-3)]Man
# Procedure, shortened: as §1
# [5] = target: Neu5Ac(a2-3)Gal(b1-3)GalNAc
# Procedure, shortened: as §1
# [6] = target: Neu5Ac(a2-3)Gal(b1-3)GalNAc6S
# Procedure, shortened: as §1
# [7] = target: Neu5Ac(a2-3)Gal(b1-3)GlcNAc(b1-6)GalNAc
# Procedure, shortened: as §1
# [8] = target: Neu5Ac(a2-3)Gal(b1-4)GlcNAc(b1-6)[Neu5Ac(a2-3)Gal(b1-3)]GalNAc
# Procedure, shortened: as §1
# [9] = target: Neu5Ac(a2-3)Gal6S(b1-4)[Fuc(a1-3)]GlcNAc
# Procedure, shortened: as §1
# [10] = target: Neu5Ac(a2-6)Gal(b1-4)GlcNAc(b1-2)Man(a1-6)[GlcNAc(b1-2)Man(a1-3)]Man(b1-4)GlcNAc(b1-4)GlcNAc
# Procedure, shortened: as §1
# [11] = target: Neu5Ac(a2-6)Gal(b1-4)GlcNAc(b1-6)[Gal(b1-3)]GalNAc
# Procedure, shortened: as §1
# [12] = target: Neu5Ac(a2-8)Neu5Ac(a2-3)Gal(b1-3)GalNAc(b1-4)[Neu5Ac(a2-8)Neu5Ac(a2-3)]Gal(b1-4)Glc
# Procedure, shortened: as §1
# [13] = target: Neu5Ac9Ac(a2-3)Gal(b1-3)GlcNAc
# Procedure, shortened: as §1
# [14] = target: Neu5Ac9Ac(a2-6)Gal(b1-4)GlcNAc
# Procedure, shortened: as §1
# [15] = target: Neu5Gc(a2-3)Gal(b1-3)[Fuc(a1-4)]GlcNAc
# Procedure, shortened: as §1
# [16] = target: Neu5Gc(a2-8)Neu5Gc(a2-6)Gal(b1-4)GlcNAc
# Procedure, shortened: as §1
binder,measurement,setting,value
EUL D1A (Oryza sativa) (protein) MFGFGHHHNQAPAAPSDPNQIFKIFCRANENYCLTVRDSAVVLAPVNPKDEHQHWFKDMRFSTKVKDGEGMPAFALVNKATGLAVKHSLGQSHPVKLVPFNPEYEDASVLWTESKDVGKGFRCIRMVNNTRLNLDAFHGDKDHGGVRDGTTVVLWEWCKGDNQSWKILPWGPEAHSSSPGAATACTIGGVPVHTVRVFSAAGEDYCLTVRNGTACLAPKNPRDDYQHWIKDMRHSNKIRDEEGYPAFALVNKVTGEAIKHSTGQGHPVKLVPYNPEYQDESVLWTESKDVGKGFRCIRMVNNIYLNFDAFHGDKDHGGIHDGTEIVLWKWCEGDNQRWKILPWILEQKLISEEDLNSAVDHHHHHH,glycan array binding signal (z-score),[1],-1.13
same,glycan array binding signal (z-score),[2],0.586
same,glycan array binding signal (z-score),[3],2.83
same,glycan array binding signal (z-score),[4],-0.067
same,glycan array binding signal (z-score),[5],-0.87
same,glycan array binding signal (z-score),[6],2.32
same,glycan array binding signal (z-score),[7],-1.15
same,glycan array binding signal (z-score),[8],2.69
same,glycan array binding signal (z-score),[9],-0.714
same,glycan array binding signal (z-score),[10],1.83
same,glycan array binding signal (z-score),[11],-0.319
same,glycan array binding signal (z-score),[12],0.293
same,glycan array binding signal (z-score),[13],-0.59
same,glycan array binding signal (z-score),[14],-0.088
same,glycan array binding signal (z-score),[15],0.008
same,glycan array binding signal (z-score),[16],-0.137
